High-throughput results (PubChem BioAssay)
IL1B secr inh: inflammasome signaling inhibition, IL-1 beta readout; activity change, % at 57.5 µM; 4.7% of 360,000 active; THP-1 LPS/ATP IL-1B secretion, AlphaLISA, 16 h; active compounds read low; AID 743279; in the data active = activity change below about -50%; inconclusive = mostly about -30% to -49%; also: % is scaled to controls: 0 for no effect and ±100 for the full control effect
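Secreted IL-1B measured by AlphaLISA bead assay after 16 h compound exposure of THP-1 cells; compounds (final up to 57.5 uM) added 1 h before LPS (250 ng/mL) and ATP (1.25 mM) stimulation; lower signal means less secretion.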
HepG2 viability: kills HepG2 cells in TGF-b inhibitor counter-screen. HepG2 CAGA-GFP viability, ATP luminescence, 18 h. Potency, µM (doses to about 46.1 µM), without a hit: top-dose activity change, negative = cytotoxicity, usual class: cytotoxic. 0.76% of 410,000 active; also: potency is read from the fitted curve at half-maximal effect
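CellTiter-Glo luminescence gave cytotoxicity after 18 hours at 37 degrees C. The cells were HepG2 CAGA-GFP in 1% FBS DMEM, stimulated with 500 pg/mL TGF-beta after compound addition. %Activity was normalised to no-cell wells (complete cell-killing) and DMSO (no toxicity), and curves were fitted and classified.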
TGFb inhibitor: blocks TGF-b signaling. HepG2 CAGA-GFP TGF-b/SMAD3 reporter, GFP fluorescence, 18 h; TGF-beta stimulated, 500 pg/mL final. Potency, µM (series often up to 46.1 µM), inactives show at the top dose activity, negative = inhibition, most hits filed as inhibitors. 1.2% of 410,000 active. AID 588855; also: potency is read from the fitted curve at half-maximal effect; % is scaled to controls: 0 for no effect and ±100 for the full control effect; nearly all actives have a fitted effect of over 65% in size
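First, reporter cells (HEPG2 CAGA-GFP) rested 2 h at 37 degrees C. Next, compounds were pinned in and TGF-beta added to 500 pg/mL final. After 18 h, GFP was imaged per cell and summed per well.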
Giardia killer: kills Giardia lamblia. 0.15% of 340,000 active. activity change, % at 7.66 µM, hits read low. Giardia lamblia trophozoite viability; in the data active = activity change below about -80%; inconclusive = between about -30% and that limit;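 also: parasites exposed to compound for two days anaerobically before the ATP read; % is scaled to controls: 0 for no effect and ±100 for the full control effect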
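Giardia trophozoites, 100 cells per well, were exposed to compounds for 48 hrs at 37 deg C under anaerobic conditions; viability was then read as ATP content by bioluminescence after 15-30 min at room temperature.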
HT1080 IDH1KD tx: kills HT-1080 cells with IDH1 knockdown | HT-1080 IDH1 knockdown viability, ATP luminescence, 48 h | Potency, µM (titrated, usually from 46.1 µM), for inactives: top-dose activity, negative = toxicity, usual class: cytotoxic | 2% of 360,000 active | AID 686971;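 also: potency is read from the fitted curve at half-maximal effect; 0% = DMSO wells and -100% = cell-free medium wells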
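Luminescent ATP read-out (CellTiter-Glo, 10 min at room temperature) after 48 h compound exposure at 37 °C gave viability of IDH1-knockdown HT-1080 cells. Activity was normalised to DMSO and cell-free wells, then fitted as concentration-response curves.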
HT1080-NT tox: kills 2HG-producing HT-1080-NT fibrosarcoma cells; HT-1080-NT fibrosarcoma viability, CellTiter-Glo ATP luminescence, 48 h; Potency, µM (top dose mostly 46.1 µM), without a hit: top-dose activity, negative = less viability, usual class: cytotoxic; 1.6% of 360,000 active;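 also: NT is the 2HG producing partner of a matched IDH1 knockdown line; potency is read from the fitted curve at half-maximal effect; 0% = DMSO-treated cells and -100% = media-only wells without cells; nearly all actives have a fitted effect of over 55% in size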
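Viability by CellTiter-Glo luminescence after 48 h compound exposure at 37C of HT-1080-NT cells (750/well, RPMI, 5% FBS). % activity scaled between DMSO wells and medium-only wells, then curve-fitted and categorized by curve class.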
An asterisk follows results filed as active. Shown are actives, neighbours in structure and some others; about 6.5% of the full set was active somewhere. Unless noted, calls follow the shape of the dose curve; as a rule, active = well fitted curve in the direction sought with a large enough effect; inconclusive = small, poorly fitted or top-dose-only effect, or another doubt; inactive = no such curve, though single readings can be large; an effect the other way counts as inactive or inconclusive.

Results for O=C1N=C(N2CCOCC2)S/C1=C/c1cc2c(cc1[N+](=O)[O-])OCO2 ?
IL1B secr inh: -100*; HepG2 viability: -34%; TGFb inhibitor: -15%; Giardia killer: -8; HT1080 IDH1KD tx: inconclusive; HT1080-NT tox: inconclusive

Results for Cc1cccc(C(=O)/C=C2/c3ccccc3CC(C)(C)N2C)c1 ?
IL1B secr inh: -6; HepG2 viability: -46%; TGFb inhibitor: -12%; Giardia killer: 7; HT1080 IDH1KD tx: 11µM*; HT1080-NT tox: -5%

What do the screens show for `O=C(CN1CCOCC1)Nc1ccccc1Sc1ccccc1`?
IL1B secr inh: 10; HepG2 viability: 9%; TGFb inhibitor: 10%; Giardia killer: 7; HT1080 IDH1KD tx: 19%; HT1080-NT tox: 0%

What do the screens show for `O=C(CCNS(=O)(=O)c1ccc(Br)cc1)NCc1ccc(F)cc1`?
IL1B secr inh: -7; HepG2 viability: 0%; TGFb inhibitor: 3%; Giardia killer: 3; HT1080 IDH1KD tx: 2%; HT1080-NT tox: 15%

Results for Cc1sc(NC(=O)/C=C/c2ccc(C(C)C)cc2)c(C#N)c1C ?
IL1B secr inh: 46; HepG2 viability: -15%; TGFb inhibitor: -8%; Giardia killer: -4; HT1080 IDH1KD tx: -9%; HT1080-NT tox: -11%

What do the screens show for `CCN(CC(=O)NCc1ccc(F)cc1)C(=O)c1cccc(S(=O)(=O)N(C)c2ccc(OC)cc2)c1`?
IL1B secr inh: 0; HepG2 viability: -7%; TGFb inhibitor: -6%; Giardia killer: -10; HT1080 IDH1KD tx: 0%; HT1080-NT tox: 1%

How did Cc1ccc(NC(=O)CN2C(=O)S/C(=C/c3ccc(O)c([N+](=O)[O-])c3)C2=O)cc1C do in these assays?
IL1B secr inh: -16; HepG2 viability: -19%; TGFb inhibitor: inconclusive; Giardia killer: -82*; HT1080 IDH1KD tx: -21%; HT1080-NT tox: -18%

Results for CC1(C)C(N(O)C(=O)Nc2ccc(Cl)cc2)N(c2ccc(Cl)cc2)C(=O)N1CC(=O)NN (stereo not drawn) ?
IL1B secr inh: -53*; HepG2 viability: -4%; TGFb inhibitor: -17%; Giardia killer: 10; HT1080 IDH1KD tx: inconclusive; HT1080-NT tox: -35%

How did C[C@@H]1CCCCO[C@H](CN(C)Cc2ccc(C(=O)O)cc2)[C@@H](C)CN([C@H](C)CO)C(=O)c2cc(N(C)C)ccc2O1 do in these assays?
IL1B secr inh: -6; HepG2 viability: -26%; TGFb inhibitor: -4%; HT1080 IDH1KD tx: 0%; HT1080-NT tox: 1%

Results for O=C1[C@@H](Oc2ccccc2)[C@@H](c2ccccc2)N1c1ccccc1 ?
IL1B secr inh: 4; HepG2 viability: -2%; TGFb inhibitor: 7%; Giardia killer: -21; HT1080 IDH1KD tx: 6%; HT1080-NT tox: 3%

How did COc1cccc(NC(=O)c2cc(Cl)nnc2Cl)c1 do in these assays?
IL1B secr inh: -92*; HepG2 viability: -30%; TGFb inhibitor: -11%; Giardia killer: 16; HT1080 IDH1KD tx: inconclusive; HT1080-NT tox: 12µM*

What do the screens show for `O=C(CNc1cccc(Cl)c1)c1ccc(Cl)cc1`?
IL1B secr inh: -5; HepG2 viability: -33%; TGFb inhibitor: inconclusive; Giardia killer: -6; HT1080 IDH1KD tx: inconclusive; HT1080-NT tox: -3%

How did Cc1ccc(C(=O)Nc2ccc(SC(F)F)cc2)s1 do in these assays?
IL1B secr inh: -59*; HepG2 viability: 0%; TGFb inhibitor: 0%; Giardia killer: -3; HT1080 IDH1KD tx: -16%; HT1080-NT tox: -3%

How did CCn1c(CC(=O)Nc2ccccc2)n[nH]c1=S do in these assays?
IL1B secr inh: 12; HepG2 viability: -9%; TGFb inhibitor: -18%; Giardia killer: -7; HT1080 IDH1KD tx: 0%; HT1080-NT tox: 12%

What do the screens show for `CCCN(C(=O)c1ccc(N2CCCC2=O)cc1)c1c(N)n(Cc2ccccc2)c(=O)[nH]c1=O`?
IL1B secr inh: 2; HepG2 viability: -9%; TGFb inhibitor: -11%; Giardia killer: 14; HT1080 IDH1KD tx: 3%; HT1080-NT tox: -2%

What do the screens show for `Cc1ccc(NC(=S)NC2CCN(Cc3ccccc3)CC2)c(C)c1`?
IL1B secr inh: -57*; HepG2 viability: -3%; TGFb inhibitor: 0%; Giardia killer: -3; HT1080 IDH1KD tx: 12%; HT1080-NT tox: -1%

Results for N#C/C(=C\c1ccc(Cl)c([N+](=O)[O-])c1)c1ccccn1 ?
IL1B secr inh: -97*; HepG2 viability: -45%; TGFb inhibitor: inconclusive; Giardia killer: 19; HT1080 IDH1KD tx: 10µM*; HT1080-NT tox: 15µM*

Results for CC(Cc1ccccc1)=NNc1ccc([N+](=O)[O-])cc1[N+](=O)[O-] ?
IL1B secr inh: -8; HepG2 viability: 6%; TGFb inhibitor: 0%; Giardia killer: 11; HT1080 IDH1KD tx: -18%; HT1080-NT tox: inconclusive

What do the screens show for `Cc1onc(-c2ccccc2Cl)c1C(=O)Nc1c(C)n(C)n(-c2ccccc2)c1=O`?
IL1B secr inh: 14; HepG2 viability: 2%; TGFb inhibitor: 2%; Giardia killer: 12; HT1080 IDH1KD tx: 0%; HT1080-NT tox: 0%

Results for COc1ccc(N2CCN(C(=O)CSc3nnc4c(C)cc5ccc(C)c(C)c5n34)CC2)cc1 ?
IL1B secr inh: -66*; HepG2 viability: -16%; TGFb inhibitor: 16%; Giardia killer: 18; HT1080 IDH1KD tx: 0%; HT1080-NT tox: 6%

What do the screens show for `CCOC(=O)c1c(C)nc2sc3c(=O)n(-c4ccc(C(C)=O)cc4)nnc3c2c1-c1ccc(OC)cc1`?
IL1B secr inh: -2; HepG2 viability: -10%; TGFb inhibitor: -5%; Giardia killer: -16; HT1080 IDH1KD tx: -11%; HT1080-NT tox: -8%

What do the screens show for `Clc1ccc2c(c1)-c1ccccc1C1=NCCN12`?
IL1B secr inh: -103*; HepG2 viability: -3%; TGFb inhibitor: inconclusive; HT1080 IDH1KD tx: 18µM*; HT1080-NT tox: inconclusive

How did FC(F)(F)c1ccc(C2[C@H]3CN(Cc4ccc(-c5ccccc5)cc4)[C@H](c4ccccc4)C34CC2(c2cccnc2)C4)cc1 (stereo partly drawn) do in these assays?
IL1B secr inh: -4; HepG2 viability: -23%; TGFb inhibitor: inconclusive; Giardia killer: 4; HT1080 IDH1KD tx: 7%; HT1080-NT tox: 4%

How did Cc1cc(NC(=O)c2cc(-c3ccncc3)nc3c(C)cccc23)no1 do in these assays?
IL1B secr inh: 37; HepG2 viability: -19%; TGFb inhibitor: 2%; Giardia killer: 1; HT1080 IDH1KD tx: 3.7µM*; HT1080-NT tox: 5.8µM*

Results for COc1ccc(C(C)=O)cc1CSc1nnc2c(Cl)cc(Cl)cn12 ?
IL1B secr inh: 1; HepG2 viability: 8%; TGFb inhibitor: 0%; Giardia killer: 8; HT1080 IDH1KD tx: 17%; HT1080-NT tox: 18%

What do the screens show for `CCNS(=O)(=O)c1ccc(CCC(=O)NC2CCCC2)cc1`?
IL1B secr inh: -13; HepG2 viability: 0.1µM*; TGFb inhibitor: -7%; Giardia killer: 23; HT1080 IDH1KD tx: 1%; HT1080-NT tox: 2%

Results for O=C(Nc1nc(-c2ccccc2)cs1)c1cccs1 ?
IL1B secr inh: -72*; HepG2 viability: -14%; TGFb inhibitor: inconclusive; Giardia killer: 13; HT1080 IDH1KD tx: -30%; HT1080-NT tox: -25%
